Reference: publication PMC12136788
Where a chain is given by its changes, count along the chain named. Over roughly 24,000 sequences, “enrichment r” has its median near 0.99; the highest 2% begin near 3.7. What follows is part of a selection rich in the highest values, with near analogues and random picks from the rest.

T1: UNK ZnF1-3 (human, UniProt Q9C0B0 31-174)
T1 sequence: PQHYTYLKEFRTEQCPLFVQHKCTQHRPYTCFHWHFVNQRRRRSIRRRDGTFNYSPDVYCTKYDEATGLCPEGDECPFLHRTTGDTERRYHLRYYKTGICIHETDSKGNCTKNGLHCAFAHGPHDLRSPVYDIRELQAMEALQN

B1: chr7:141450121:141450122:+_ENSG00000106028_ENST00000265304|hu_mus|hu_hu_hu_mus_True|8_98 (ssRNA)
RNA: GGGAGUUCUACAGUCCGACGAUCUCAUCCGUUCUAUUCCUUCUCUUUUGUCUGGUCACUCAGAAAUAUAAUGUUAUCAGCUAUGAUUGUUGUUGCUUGCCGCCUCACAUUGUUUUUAUCCAUGUACUCACCAUAGUCCACUUUCAACAGAGGAUUGAGCAUCA
B2: chr4:17845017:17845018:+_ENSG00000109805_ENST00000514176|hu_mus|hu_hu_hu_mus_False|48_108 (ssRNA)
RNA: GGGAGUUCUACAGUCCGACGAUCGCUUCCUAACUUAGUAUCUUCAUUAAGGAACUCUGCAAGGUUAAGUUUACUUUUCUGUAGCGCGCGGUUUUGGGCUCGUCUGGGUAAUCUCAUCUUCAUUUCUGAUGGUGGUUCAUGAUCCAACAGAGGAUUGAGCAUCA
B3: chr8:67197462:67197463:-_ENSMUSG00000031604_ENSMUST00000034015|mus_mus|FALSE|FALSE (ssRNA)
RNA: GGGAGUUCUACAGUCCGACGAUCUCCGAACUGACCAGUGUAUGUAAAAGGCUUAAAAGGCAACGUCAACUUCAGCCUCCUAUGGCAUGAAGUGGUGAGUUGUACAUUAAUACUUCCUCCAGUUCCCGAAACCUUUUGGUGAGGCAACAGAGGAUUGAGCAUCA
B4: chr5:150025729:150025730:+_ENSMUSG00000041264_ENSMUST00000121416|mus_mus|FALSE|FALSE (ssRNA)
RNA: GGGAGUUCUACAGUCCGACGAUCCACGAAGGCUCUCUUCUGAUCUUCUUUCCGAGGCUGAUUCUGUGCUGACCUGGCUGCUACUGUUUUAGAAGACGCUGUGGUUUCUCGUUUUCUCAAAUUAGAUGCCUGAGAUUUACCAGGCAACAGAGGAUUGAGCAUCA
B5: chr8:87797514:87797515:-_ENSMUSG00000031696_ENSMUST00000034131|mus_hu|motif|central (ssRNA)
RNA: GGGAGUUCUACAGUCCGACGAUCAUUAUGGAAUCCACCUGGUCUUGAGAGACAAUUUCUGUGUUAUAAUCCAGAACAUUACGGAGCACAUAACAACUCAUGCUCUUUCUGGACUCGUAGUCAAAGUACUCAAAGAGUGGGUGACAACAGAGGAUUGAGCAUCA
B6: 107145582_107145702_897_CDS_ENSG00000125266_ENST00000245323|human|control|control (ssRNA)
RNA: GGGAGUUCUACAGUCCGACGAUCGAGCGACAGCGUGGUCGUGUGCUGCGGCGAGUGCUUCCUGUGUCUCCUCCGGUACUUCAGCAAGAGGACCACCAGCGUGAUGAUGAUGACGAUGAAGAUGAUGCAUCCUGAAGCAAUCCCCAACAGAGGAUUGAGCAUCA
B7: chr9:115598534:115598535:+_ENSG00000148158_ENST00000374232|hu_mus|FALSE|FALSE (ssRNA)
RNA: GGGAGUUCUACAGUCCGACGAUCCAGCUUAUAGCCUCCGGUGACGUGCUUGACUGACUCACCCACUCUGCUCAGCAAUGCUAUCCCUUGCUUCUUGUAGGCAUUCAGGUCCUUAGCAGUGAGGAACACAUUGAAGUGUUCAUUCAACAGAGGAUUGAGCAUCA
B8: chrX:165757501:165757502:-_ENSMUSG00000031352_ENSMUST00000112115|mus_hu|FALSE|FALSE (ssRNA)
RNA: GGGAGUUCUACAGUCCGACGAUCGCAGGAGCAGAUGGAGACAAACCCAUGGCUGGAAACAGUGUUGACUGUAAACAAUUUUAAAUUUCCACCUGCUCCAGCCCGUGGUCCCCAGACCAAACCGGCCGCGGCCAGCCUGCCCUUCAACAGAGGAUUGAGCAUCA
B9: chr10:33190432:33190433:-_ENSG00000150093_ENST00000302278|hu_mus|hu_hu_hu_mus_True|58_98 (ssRNA)
RNA: GGGAGUUCUACAGUCCGACGAUCUACAUUUUCCAAACCUGCACAUGAAUAAAACCCUGGCCACAGAGCCCCAAAACUACCUAACUGUGACUAAGAUGCUGCUGCUGUGAGCUUGGUGUUGCAAAAUCCGCCUGAGUAGGAUUCCAACAGAGGAUUGAGCAUCA
B10: 10529348_10532452_191_CDS_ENSG00000160049_ENST00000377038|human|control|control (ssRNA)
RNA: GGGAGUUCUACAGUCCGACGAUCCAGGGUGACUGGUGUCAGGGACUUAUCAAUGGCCAGAAUGUCACAGGCCUUGCUCCUCAGGUCUUCGAGGCAGGAGGCGGCCACGCCGUGCUGUUCGCGGCUGUAGUUGCGGCGCAGCAGCAACAGAGGAUUGAGCAUCA
B11: 24223610_24223730_1957_3pUTR_ENSG00000173960_ENST00000309033|human|control|control (ssRNA)
RNA: GGGAGUUCUACAGUCCGACGAUCUUUUGAAAGAAAAUAAAAUGGAAAGGGAAUAGGCUUUUUAGAAAGAUAAUUUUCUUUUAUUACAUUUUUAUAAAGUGUAGAAAUGUGAGUAGGCAGAUUAAUCUUGAUACUAUACUGAGCCAACAGAGGAUUGAGCAUCA
B12: chr4:125586161:125586162:-_ENSG00000151458_ENST00000504087|hu_hu|motif|central (ssRNA)
RNA: GGGAGUUCUACAGUCCGACGAUCUUGUGUAGUGGCAACAGCUGAUUUAUAAAAUUUAAAGAUUUUAAUUUCAAAAAUAUCGGUUAAGGAGUUUUAUAUUUGGAGGACAAUUUUUACUUUUUAAUGGAGCAGAAGCCAUUUUCACAACAGAGGAUUGAGCAUCA
B13: 105048333_105048453_1516_3pUTR_ENSG00000148798_ENST00000369849|human|control|control (ssRNA)
RNA: GGGAGUUCUACAGUCCGACGAUCAGCAUUAACUUUUUCAAAGCAAUGGAAUUAUAUUUUUUGGCUUGAAAUGGUGGUUUCUUCUAUAUUUGAUUUCUCGGUUUUCUUAGUAGAUAUUACUGUCUCCUCUAAUAUUUCUUCAAACAACAGAGGAUUGAGCAUCA
B14: chr12:86641468:86641469:-_ENSMUSG00000034290_ENSMUST00000040992|mus_mus|FALSE|FALSE (ssRNA)
RNA: GGGAGUUCUACAGUCCGACGAUCGCAAUAUUAAGAGAGAUAGCCAACCUUUUUUUUGGGGGGGGGGUUUGGUUAAAUGAAACAAUAUUAAUUUAGCUGUGUGUAGUACAGAGGAUAUGGUACUUAUCAAAGGAGCUGCUGUGGCAACAGAGGAUUGAGCAUCA
B15: chr8:13147844:13147845:+_ENSMUSG00000031446_ENSMUST00000016680|mus_hu|FALSE|FALSE (ssRNA)
RNA: GGGAGUUCUACAGUCCGACGAUCUACAAUAUUAACAAUCUCUAGACACAACGAACUUAUAAGAAAAAAAAAAUAGAAAUCUGUUUGGUCUUUCUUAGACCACAUAUCAUGGAACUCAUAAAUGAAAAUUUUCAAAGAUAGAAACAACAGAGGAUUGAGCAUCA
B16: chr4:125586161:125586162:-_ENSG00000151458_ENST00000504087|hu_hu|FALSE|FALSE (ssRNA)
RNA: B12 RNA with G81U, G82A
B17: chr1:60041781:60041782:+_ENSMUSG00000041040_ENSMUST00000036540|mus_hu|mus_mus_mus_hu_False|1_38 (ssRNA)
RNA: GGGAGUUCUACAGUCCGACGAUCAAGUUUACAAUAGUAAAGUAAAUGCAGUAGUGGCAAAUUUUCUUUUAUUUUCCUUCACAAAAGAAAAUCUUUAGAUCUCAGUUCUAGUCUUGGACAUAGUGAAAGCUAUAAAUGCCACUGCAACAGAGGAUUGAGCAUCA
B18: chrX:147030410:147030411:+_ENSG00000102081_ENST00000218200|hu_mus|FALSE|FALSE (ssRNA)
RNA: GGGAGUUCUACAGUCCGACGAUCACUUCAUGCCCUGUGCCAUCUUGCCUACUAUUUGUCUUUGGCCUAACAAAGUUUUCUAAAAUGGAGUAAGAAUUACGGAAAUGGUAGAGGAAAUAUAACUUCGGAAUUAUGUAGCUUAUUCAACAGAGGAUUGAGCAUCA
B19: chr4:17841332:17841333:+_ENSG00000109805_ENST00000514176|hu_hu|FALSE|FALSE (ssRNA)
RNA: GGGAGUUCUACAGUCCGACGAUCCUUUUGUAUAGACUCGAAUUUCUGGCGAGCACGGACUUGUUAAGAUCUCAUUGCAAAUUUUCAUAGCCAAAUUGUCAUGUACUGUUAAGGCCUGAUAAUCUUGGGAAGUCUUGGCCUGAGCAACAGAGGAUUGAGCAUCA
B20: chr17:56552419:56552420:-_ENSMUSG00000013236_ENSMUST00000086828|mus_mus|mus_mus_mus_hu_False|28_78 (ssRNA)
RNA: GGGAGUUCUACAGUCCGACGAUCAAAAAAUACACUAUUUAAAAAAAAUGAAAUGUCAGAAAAAGAAGUUACACUGAGAGUUUUAAAAGAAAGCUGGAUUCUGGUCCUUGCCAAAAGUCCCCAGGCUGCAGAGCGGGGAGGAGCCAACAGAGGAUUGAGCAUCA
B21: chr17:56552419:56552420:-_ENSMUSG00000013236_ENSMUST00000086828|mus_mus|mus_mus_mus_hu_False|28_48 (ssRNA)
RNA: GGGAGUUCUACAGUCCGACGAUCAAAAAAUACACUAUUUAAAAAAAAUGAAAUGUCACGGGAUACAGUUACACUGAGAGUUUUAAAAAAAAAUAAGAUUCUGGUCCUUGCCAAAAGUCCCCAGGCUGCAGAGCGGGGAGGAGCCAACAGAGGAUUGAGCAUCA
B22: chr17:56552419:56552420:-_ENSMUSG00000013236_ENSMUST00000086828|mus_mus|mus_mus_mus_hu_False|28_58 (ssRNA)
RNA: B21 RNA with G77C, G79C, U81A, A88G, A92G, U93C, A94U, A95G
B23: chr17:56552419:56552420:-_ENSMUSG00000013236_ENSMUST00000086828|mus_mus|mus_mus_mus_hu_False|28_98 (ssRNA)
RNA: B21 RNA with U38A, U39A, A88G, A92G, U93C, A94U, A95G

target: T1, UNK ZnF1-3; assay: nsRBNS (natural sequence RNA bind-n-seq); RBNS binding buffer (assumed for nsRBNS): 25 mM Tris pH 7.5, 150 mM KCl, 3 mM MgCl2, 0.01% Triton X-100, 500 ug/ml BSA, 20 U/ml SUPERase-In, 4 C; UNK is unkempt and MSI1 is Musashi-1; names of the RNAs are library labels; protein concentration not given here; high values mean tight binding

Q: How did the binding signal turn out when B1 was run?
A: 0.398 enrichment R

Q: How did the binding signal turn out when B2 was run?
A: 0.472 enrichment R

Q: Which binding signal does the source give for B3 here?
A: 0.838 enrichment R

Q: B4 was tested. Which binding signal did it give?
A: 0.579 enrichment R

Q: For B5, which binding signal is on record?
A: 0.988 enrichment R

Q: With B6 as the binder, how does the binding signal read?
A: 1.32 enrichment R

Q: With B7 as the binder, how does the binding signal read?
A: 0.557 enrichment R

Q: How did the binding signal turn out when B8 was run?
A: 0.781 enrichment R

Q: B9 was tested. Which binding signal did it give?
A: 1.55 enrichment R

Q: With B10 as the binder, how does the binding signal read?
A: 0.999 enrichment R

Q: With B11 as the binder, how does the binding signal read?
A: 3.4 enrichment R

Q: Which binding signal does the source give for B12 here?
A: 4.45 enrichment R

Q: Which binding signal does the source give for B13 here?
A: 4.33 enrichment R

Q: For B14, which binding signal is on record?
A: 3.28 enrichment R

Q: For B15, which binding signal is on record?
A: 3.59 enrichment R

Q: B16 was tested. Which binding signal did it give?
A: 4.35 enrichment R

Q: B17 was tested. Which binding signal did it give?
A: 0.52 enrichment R

Q: How did the binding signal turn out when B18 was run?
A: 1.78 enrichment R

Q: Which binding signal does the source give for B19 here?
A: 0.957 enrichment R

Q: B20 was tested. Which binding signal did it give?
A: 3.64 enrichment R

Q: For B21, which binding signal is on record?
A: 6.32 enrichment R

Q: How did the binding signal turn out when B22 was run?
A: 4.14 enrichment R

Q: For B23, which binding signal is on record?
A: 6.54 enrichment R
